Measured values: PubChem BioAssay (NCI)
Values joined by “and” are separate entries in the source; they are usually repeats but may differ in a detail not shown here. Identical values can stand only once. About 79,000 compounds went through this panel and 15% of them were active in at least one assay; those are over-represented in the sample as a whole. Where a structure was tested more than once in an assay, its records may differ in their call. Active and inactive are the calls of the source. Rule as the data show it: active = growth inhibition above about 70%; inactive = the rest.

Columns and labels:
[1] = NCI Yeast Anticancer Drug Screen. Data for the rad52 strain (AID 147);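 also: 0% = growth of vehicle-treated control cultures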; details: S. cerevisiae rad52 mutant growth inhibition, stronger effect = higher value
Summary of the method: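 Growth of repair-deficient yeast cells was compared between compound-treated and vehicle-treated cultures to give percent inhibition.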

[2] = NCI Yeast Anticancer Drug Screen. Data for the wt1 strain (AID 149);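 also: 0% = growth of vehicle-treated wt1 cultures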; details: S. cerevisiae wt1 strain (SPY 50644) growth inhibition, stronger effect = higher value
Summary of the method: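 Using yeast strain wt1, compound-induced growth inhibition was determined against vehicle-treated cultures.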

[3] = NCI Yeast Anticancer Drug Screen. Data for the rad50EPP+ strain (AID 151);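 also: 0% = growth of vehicle-treated control cultures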; details: S. cerevisiae rad50 mutant strain, stronger effect = higher value
Summary of the method: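 Measured: growth inhibition of rad50EPP+ yeast. Reference: vehicle-treated controls. Screen uses strains with defined genetic alterations in DNA damage repair or cell cycle control.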

[4] = NCI Yeast Anticancer Drug Screen. Data for the mgt1 strain (AID 153); details: S. cerevisiae mgt1 mutant growth inhibition, stronger effect = higher value
Summary of the method: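 Compounds were applied to mgt1 mutant yeast, and growth was then compared against vehicle-treated control cultures to give percent inhibition.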

[5] = NCI Yeast Anticancer Drug Screen. Data for the rad50 strain (AID 155);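 also: 0% = growth of vehicle-only cultures of the same strain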; details: S. cerevisiae rad50 strain growth inhibition, stronger effect = higher value
Summary of the method: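 Relative growth inhibition (compound vs vehicle) was measured in yeast with a defined repair-gene alteration.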

[6] = NCI Yeast Anticancer Drug Screen. Data for the mec2-1 strain (AID 157); details: S. cerevisiae mec2-1 strain, stronger effect = higher value
Summary of the method: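 Compounds were applied to mec2-1 yeast cells. Their growth was then compared with that of vehicle-treated cultures to give growth inhibition.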

[7] = NCI Yeast Anticancer Drug Screen. Data for the rad14 strain (AID 159);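 also: 0% = growth of vehicle-treated control cultures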; details: S. cerevisiae rad14 strain growth inhibition, stronger effect = higher value
Summary of the method: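 Screen for anticancer potential: a yeast strain altered in DNA damage repair is grown with compound, and reduced growth is quantified against vehicle controls.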

[8] = NCI Yeast Anticancer Drug Screen. Data for the sgs1 mgt1 strain (AID 161);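 also: 0% = growth of cultures given vehicle only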; details: S. cerevisiae sgs1 mgt1 strain, stronger effect = higher value
Summary of the method: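 Compounds are added to genetically altered yeast, and growth is compared with cultures given vehicle alone to give percent inhibition.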

[9] = NCI Yeast Anticancer Drug Screen. Data for the CLN2oe strain (AID 163);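 also: 0% = growth of vehicle-only control cultures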; details: S. cerevisiae CLN2oe strain, stronger effect = higher value
Summary of the method: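 Cells of an engineered yeast line with disturbed cell-cycle regulation are treated with compound. Inhibition of growth is then calculated relative to the vehicle-treated reference.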

[10] = NCI Yeast Anticancer Drug Screen. Data for the cln2 rad14 strain (AID 165);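 also: 0% = growth equal to vehicle treated cultures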; details: S. cerevisiae cln2 rad14 strain, stronger effect = higher value
Summary of the method: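 Strain: cln2 rad14 yeast, altered in cell cycle control and DNA damage repair. Read-out: growth inhibition vs vehicle.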

[11] = NCI Yeast Anticancer Drug Screen. Data for the bub3 strain (AID 167); details: S. cerevisiae bub3 mutant strain, stronger effect = higher value
Summary of the method: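 Screening used yeast with an engineered genetic alteration affecting cell cycle control. Compound-exposed cultures were compared with vehicle cultures, and reduced growth was taken as inhibition.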

[12] = NCI Yeast Anticancer Drug Screen. Data for the wt2 strain (AID 169);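 also: 0% = growth of vehicle-treated yeast cultures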; details: S. cerevisiae wt2 strain growth inhibition, stronger effect = higher value
Summary of the method: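 Growth of compound-treated yeast is measured and expressed as inhibition relative to vehicle-only controls.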

[13] = NCI Yeast Anticancer Drug Screen. Data for the mlh1 strain (AID 171);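 also: 0% = growth of vehicle-treated control cultures of the same strain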; details: S. cerevisiae mlh1 strain growth inhibition, stronger effect = higher value
Summary of the method: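 Test agents were incubated with yeast bearing a defined DNA damage repair or cell cycle control alteration; values are growth inhibition normalised to vehicle-treated cultures.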

[14] = NCI Yeast Anticancer Drug Screen. Data for the sgs1 strain (AID 173);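 also: 0% = growth of vehicle-only control cultures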; details: S. cerevisiae sgs1 mutant, stronger effect = higher value
Summary of the method: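 Strain with an altered DNA repair or cell cycle pathway exposed to compound. Growth then measured. Value = inhibition versus vehicle control.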

[15] = NCI Yeast Anticancer Drug Screen. Data for the mlh1 rad18 strain (AID 175); details: S. cerevisiae mlh1 rad18 strain growth inhibition, stronger effect = higher value
Summary of the method: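 A repair-deficient yeast strain is exposed to test compound, and growth is scored relative to vehicle-treated controls.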

[16] = NCI Yeast Anticancer Drug Screen. Data for the rad18 strain (AID 177); details: S. cerevisiae rad18 mutant growth inhibition, stronger effect = higher value
Summary of the method: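 DNA-repair-defective yeast; compound treatment; growth inhibition scored against vehicle.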

[17] = at 5.0 µM (retest, dose inferred, filed as 0.5)
[18] = at 50.0 µM (retest, dose inferred, filed as 5.0)

Measured: growth inhibition

CC[PH+](CC)CC.CC[PH+](CC)CC.[Au]
inactive: [1]; at 1.2 µM 16% | [1]; at 3.7 µM 21% | [1]; at 11.0 µM 33% | [2]; at 1.2 µM 6% | [2]; at 3.7 µM 30% | [2]; at 11.0 µM 36% | [2]; at 33.0 µM 43% | [3]; at 1.2 µM 27% | [3]; at 3.7 µM 39% | [3]; at 11.0 µM 40% | [3]; at 33.0 µM 60% | [4]; at 1.2 µM 16% | [4]; at 3.7 µM 21% | [4]; at 11.0 µM 28% | [4]; at 33.0 µM 46% | [5]; at 1.2 µM 24% | [5]; at 3.7 µM 39% | [5]; [17] 22% | [5]; at 11.0 µM 50% | [6]; at 1.2 µM 14% | [6]; at 3.7 µM 24% | [6]; [17] 52% | [6]; at 11.0 µM 55% | [7]; at 1.2 µM 15% | [7]; at 3.7 µM 30% | [7]; at 11.0 µM 34% | [8]; [17] -11% | [9]; at 1.2 µM 2% | [9]; at 3.7 µM 20% | [9]; at 11.0 µM 23% | [9]; at 33.0 µM 54% | [10]; [17] 27% | [11]; at 1.2 µM 8% | [11]; at 3.7 µM 16% | [11]; [17] -25% | [11]; at 11.0 µM 21% | [12]; at 1.2 µM -13% | [12]; at 3.7 µM -9% | [12]; at 11.0 µM 21% | [13]; at 1.2 µM 30% | [13]; at 3.7 µM 49% | [13]; at 11.0 µM 41% | [13]; at 33.0 µM 54% | [14]; at 1.2 µM 28% | [14]; at 3.7 µM 39% | [14]; at 11.0 µM 41% | [15]; [17] 34% | [16]; at 1.2 µM 12% | [16]; at 3.7 µM 16% | [16]; at 11.0 µM 32%
active: [1]; at 33.0 µM 80% | [1]; at 100.0 µM 99% | [2]; at 100.0 µM 98% | [3]; at 100.0 µM 97% | [4]; at 100.0 µM 98% | [5]; at 33.0 µM 92% | [5]; [18] 95% | [5]; at 50.0 µM 89.2% | [5]; at 100.0 µM 99% | [6]; at 33.0 µM 90% | [6]; [18] 99% | [6]; at 50.0 µM 94.2% | [6]; at 100.0 µM 98% | [7]; at 33.0 µM 86% | [7]; at 100.0 µM 99% | [8]; [18] 94% | [8]; at 50.0 µM 89.4% | [9]; at 100.0 µM 97% | [10]; [18] 93% | [10]; at 50.0 µM 89.2% | [11]; at 33.0 µM 79% | [11]; [18] 97% | [11]; at 50.0 µM 89.3% | [11]; at 100.0 µM 98% | [12]; at 33.0 µM 98% | [12]; at 100.0 µM 99% | [13]; at 100.0 µM 99% | [14]; at 33.0 µM 90% | [14]; at 100.0 µM 99% | [15]; [18] 98% | [15]; at 50.0 µM 89% | [16]; at 33.0 µM 92% | [16]; at 100.0 µM 98%

Oc1c(Br)cc(Br)cc1Br
59.5% (inactive) and 98.7% (active): [8]; at 50.0 µM
59.6% (inactive) and 99% (active): [15]; at 50.0 µM
44% (inactive) and 99% (active): [6]; [18]
49% (inactive) and 98.4% (active): [10]; at 50.0 µM
54% (inactive) and 98% (active): [5]; [18]
66.5% (inactive) and 99% (active): [5]; at 50.0 µM
35% (inactive) and 97% (active): [15]; [18]
active: [1]; at 100.0 µM 88% | [2]; at 100.0 µM 91% | [3]; at 100.0 µM 88% | [4]; at 100.0 µM 82% | [5]; at 100.0 µM 91% | [6]; at 100.0 µM 86% | [7]; at 100.0 µM 77% | [8]; [18] 79% and 99% | [9]; at 100.0 µM 89% | [10]; [18] 87% and 99% | [11]; [18] 86% and 98% | [11]; at 50.0 µM 70.3% and 99.2% | [11]; at 100.0 µM 87% | [12]; at 100.0 µM 84% | [13]; at 100.0 µM 78% | [14]; at 100.0 µM 88% | [16]; at 100.0 µM 88%
inactive: [1]; at 1.2 µM 5% | [1]; at 3.7 µM 2% | [1]; at 11.0 µM 3% | [1]; at 33.0 µM 30% | [2]; at 1.2 µM -4% | [2]; at 3.7 µM -7% | [2]; at 11.0 µM 2% | [2]; at 33.0 µM 37% | [3]; at 1.2 µM 3% | [3]; at 3.7 µM 12% | [3]; at 11.0 µM 30% | [3]; at 33.0 µM 60% | [4]; at 1.2 µM 12% | [4]; at 3.7 µM 1% | [4]; at 11.0 µM 24% | [4]; at 33.0 µM 52% | [5]; at 1.2 µM 10% | [5]; at 3.7 µM 4% | [5]; [17] 41% and -1% | [5]; at 11.0 µM 5% | [5]; at 33.0 µM 41% | [6]; at 1.2 µM -1% | [6]; at 3.7 µM -7% | [6]; [17] 25% and 4% | [6]; at 11.0 µM 1% | [6]; at 33.0 µM 38% | [7]; at 1.2 µM -2% | [7]; at 3.7 µM 3% | [7]; at 11.0 µM 0% | [7]; at 33.0 µM 36% | [8]; [17] 7% | [9]; at 1.2 µM -14% | [9]; at 3.7 µM 7% | [9]; at 11.0 µM -1% | [9]; at 33.0 µM 21% | [10]; [17] 47% and -11% | [11]; at 1.2 µM -5% | [11]; at 3.7 µM 18% | [11]; [17] 40% and 0% | [11]; at 11.0 µM 24% | [11]; at 33.0 µM 39% | [12]; at 1.2 µM -8% | [12]; at 3.7 µM -9% | [12]; at 11.0 µM -8% | [12]; at 33.0 µM 26% | [13]; at 1.2 µM -3% | [13]; at 3.7 µM -19% | [13]; at 11.0 µM -9% | [13]; at 33.0 µM 22% | [14]; at 1.2 µM 13% | [14]; at 3.7 µM 12% | [14]; at 11.0 µM 6% | [14]; at 33.0 µM 37% | [15]; [17] 41% and 15% | [16]; at 1.2 µM 7% | [16]; at 3.7 µM 1% | [16]; at 11.0 µM 3% | [16]; at 33.0 µM 32%
52% (inactive) and 99.5% (active): [6]; at 50.0 µM
